Data on 15 molecules can be found in PubChem BioAssay.

Calls of active or inactive are those of the source.

The test system of experiment [1] is PRMT1 (protein arginine N-methyltransferase 1). Description: PRMT1 binders on small-molecule microarrays, primary screen, biochemical, small-molecule microarray, 635 nm fluorescence (AID 1088).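 Note: binding of Prmt1 protein to compounds spotted on small-molecule microarray slides.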 Particulars: small-molecule microarray binding, higher = more signal.
Experiment [2] is described as follows: yeast growth modulation, basal conditions, primary screen, YJM789 clinical isolate, OD600, 24 h (AID 1089).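 Note: growth of clinical yeast isolate S. cerevisiae YJM 789 seeded 1000 cells per well; test concentration not given here.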 Particulars: S. cerevisiae YJM789 growth, higher = more signal, called active from +8 up or from −8 down.
A short description of experiment [3]: fission yeast growth modulation, primary screen, strain 972, OD600, 24 h, no modulator (AID 1090).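 Note: basal condition with compound alone and no growth modifier present; test concentration not given here.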 The following applies: S. pombe 972 growth, higher = more signal, called active from +8 up or from −8 down.
Experiment [4] can be described thus: S. cerevisiae growth modulation with rapamycin, primary screen, strain BY4716, OD600, 96 h (AID 1091). Note: test concentration not given here. The following applies: higher = more signal, called active from +8 up or from −8 down.
For experiment [5], the target named is Torsin-1A-interacting protein 2 (Homo sapiens) (UniProt Q8NFQ8). Description: LULL1 binders on small-molecule microarray, primary screen, cell lysate, human LULL1 lysate, 635/667 nm fluorescence (AID 1092).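 Note: probe is lysate of COS7 cells overexpressing human LULL1; score merges per-feature 667 nm fluorescence with signal-to-noise.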 The following applies: hLULL1 lysate binding, 635 nm fluorescence, higher = more signal.
Experiment [6] is described as follows: E. coli growth modulation, two-sided OD650, primary screen, E. coli filamentation project, strain DRC41, 24 h (AID 1093).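 Note: MC1000 strain lacking acrAB efflux and sulA so SOS filamentation is blocked; test concentration not given here.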 The following applies: OD650, 24 h, higher = more signal, called active from +8 up or from −8 down.
The nature of experiment [7]: small-molecule microarray binders of probe aLefty2, primary screen, biochemical, biotinylated probe, 635/667 nm fluorescence (AID 1094).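 Note: score merges spot fluorescence near 667 nm with spot signal-to-noise ratio.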 The following applies: higher = more signal.
Experiment [8] deals with Noggin (protein binding on small-molecule microarray). Description: Noggin binders on small-molecule microarray, primary screen, biochemical, 635/667 nm fluorescence (AID 1095).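 Note: score merges 667 nm feature fluorescence with signal to noise over triplicate slides.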 Particulars: 635 nm fluorescence, higher = more signal.
Experiment [9] deals with Neurogenic locus notch homolog protein 3 (Homo sapiens) (UniProt Q9UM47). The experiment can be described thus: NOTCH3 binders on small-molecule microarray, primary screen, biochemical, 635/667 nm fluorescence (AID 1096). Particulars: NOTCH3 binding, 635 nm fluorescence, higher = more signal.
A short description of experiment [10]: small-molecule microarray binders of probe aEGFR, primary screen, biochemical, biotinylated probe, 635/667 nm fluorescence (AID 1097).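 Note: probe is a biotinylated anti-EGFR antibody binding compounds printed on slides; score combines fluorescence near 667 nm and signal to noise of each spot.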 The following applies: higher = more signal.

Chain of Torsin-1A-interacting protein 2 (Homo sapiens) (Q8NFQ8 whole entry, looked up): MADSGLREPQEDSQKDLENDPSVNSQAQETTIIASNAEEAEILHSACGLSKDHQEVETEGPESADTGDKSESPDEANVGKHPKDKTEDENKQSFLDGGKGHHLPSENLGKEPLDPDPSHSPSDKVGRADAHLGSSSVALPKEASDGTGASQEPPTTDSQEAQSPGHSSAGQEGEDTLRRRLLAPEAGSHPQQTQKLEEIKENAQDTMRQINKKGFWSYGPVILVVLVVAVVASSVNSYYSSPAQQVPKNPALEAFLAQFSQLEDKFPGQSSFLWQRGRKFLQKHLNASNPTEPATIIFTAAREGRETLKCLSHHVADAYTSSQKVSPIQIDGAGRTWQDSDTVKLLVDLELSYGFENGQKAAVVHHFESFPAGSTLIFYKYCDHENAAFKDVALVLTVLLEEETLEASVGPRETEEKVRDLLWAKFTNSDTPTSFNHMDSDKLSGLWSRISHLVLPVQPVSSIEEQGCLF
Chain of Neurogenic locus notch homolog protein 3 (Homo sapiens) (Q9UM47 whole entry, looked up): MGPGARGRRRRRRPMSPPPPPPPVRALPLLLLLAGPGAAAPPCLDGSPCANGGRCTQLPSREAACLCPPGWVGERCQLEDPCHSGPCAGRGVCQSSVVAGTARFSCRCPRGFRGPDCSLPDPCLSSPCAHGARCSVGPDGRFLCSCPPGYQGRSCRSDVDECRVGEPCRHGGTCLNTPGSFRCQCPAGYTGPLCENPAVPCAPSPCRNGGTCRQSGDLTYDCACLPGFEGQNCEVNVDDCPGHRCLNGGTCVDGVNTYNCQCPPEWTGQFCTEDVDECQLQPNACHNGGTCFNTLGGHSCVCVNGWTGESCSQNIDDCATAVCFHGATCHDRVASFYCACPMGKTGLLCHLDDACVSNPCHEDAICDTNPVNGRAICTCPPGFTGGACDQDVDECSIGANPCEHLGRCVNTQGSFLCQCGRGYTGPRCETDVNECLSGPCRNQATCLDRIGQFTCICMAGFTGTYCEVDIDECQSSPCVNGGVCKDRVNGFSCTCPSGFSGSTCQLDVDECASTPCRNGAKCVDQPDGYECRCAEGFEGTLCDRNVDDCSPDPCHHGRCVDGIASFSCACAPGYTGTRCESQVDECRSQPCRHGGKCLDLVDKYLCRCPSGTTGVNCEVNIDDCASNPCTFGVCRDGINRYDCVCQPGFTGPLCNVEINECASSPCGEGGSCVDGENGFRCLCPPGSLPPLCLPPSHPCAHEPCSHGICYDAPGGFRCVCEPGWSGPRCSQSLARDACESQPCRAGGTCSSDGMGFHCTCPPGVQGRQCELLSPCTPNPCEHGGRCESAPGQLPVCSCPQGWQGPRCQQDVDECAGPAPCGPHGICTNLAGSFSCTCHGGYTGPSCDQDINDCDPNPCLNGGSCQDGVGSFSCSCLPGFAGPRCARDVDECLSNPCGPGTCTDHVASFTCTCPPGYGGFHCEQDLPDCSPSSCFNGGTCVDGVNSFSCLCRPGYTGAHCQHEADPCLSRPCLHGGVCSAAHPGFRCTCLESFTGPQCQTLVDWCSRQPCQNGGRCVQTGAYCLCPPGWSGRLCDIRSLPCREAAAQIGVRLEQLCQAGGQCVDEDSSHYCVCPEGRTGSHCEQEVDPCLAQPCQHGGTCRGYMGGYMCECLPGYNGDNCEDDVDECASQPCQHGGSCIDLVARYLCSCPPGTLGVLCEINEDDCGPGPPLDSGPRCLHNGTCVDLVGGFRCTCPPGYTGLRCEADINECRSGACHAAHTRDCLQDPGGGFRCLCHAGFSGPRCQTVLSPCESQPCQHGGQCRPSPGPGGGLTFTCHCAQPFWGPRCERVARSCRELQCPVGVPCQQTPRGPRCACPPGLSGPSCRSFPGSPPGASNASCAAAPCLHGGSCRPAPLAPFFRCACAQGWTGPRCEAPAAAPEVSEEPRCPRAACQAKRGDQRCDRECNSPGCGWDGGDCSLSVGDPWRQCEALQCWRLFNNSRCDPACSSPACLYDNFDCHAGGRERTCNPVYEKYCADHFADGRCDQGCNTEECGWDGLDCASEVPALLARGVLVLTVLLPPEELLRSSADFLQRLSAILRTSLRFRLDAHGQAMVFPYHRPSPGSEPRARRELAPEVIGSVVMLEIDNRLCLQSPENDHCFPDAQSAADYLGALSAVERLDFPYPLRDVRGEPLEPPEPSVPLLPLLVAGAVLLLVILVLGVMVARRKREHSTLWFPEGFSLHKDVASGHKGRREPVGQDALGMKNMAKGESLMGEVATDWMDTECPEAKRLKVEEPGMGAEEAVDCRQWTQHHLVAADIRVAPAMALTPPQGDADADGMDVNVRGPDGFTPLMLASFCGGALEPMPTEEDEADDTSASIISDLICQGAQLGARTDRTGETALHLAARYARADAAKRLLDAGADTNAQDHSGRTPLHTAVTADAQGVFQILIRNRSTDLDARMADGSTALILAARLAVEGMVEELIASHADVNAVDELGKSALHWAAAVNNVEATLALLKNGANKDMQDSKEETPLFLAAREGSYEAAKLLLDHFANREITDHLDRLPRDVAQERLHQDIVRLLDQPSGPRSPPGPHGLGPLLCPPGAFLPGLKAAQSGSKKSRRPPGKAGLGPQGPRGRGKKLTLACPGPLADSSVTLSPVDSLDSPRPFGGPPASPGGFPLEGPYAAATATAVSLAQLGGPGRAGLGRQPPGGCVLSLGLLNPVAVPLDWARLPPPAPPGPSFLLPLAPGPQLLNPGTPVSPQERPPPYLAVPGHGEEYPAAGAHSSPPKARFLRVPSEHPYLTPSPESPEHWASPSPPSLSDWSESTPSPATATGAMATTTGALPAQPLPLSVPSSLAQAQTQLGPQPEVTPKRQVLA

As for `Cc1ccc(S[C@]2(C(=O)NCCN3CCOCC3)CC(=O)N(Cc3cc(C(F)(F)F)cc(C(F)(F)F)c3)[C@@H]2c2ccc(CO)cc2I)cc1`, the composite z-score was 0.95 in experiment [1]; 0.509 in experiment [5]; -0.183 in experiment [7]; -1.06 in [8]; -0.122 in experiment [9]; -0.0828 in experiment [10]. The z-score was -3.19 (inactive) in experiment [2], -4.73 (inactive) in experiment [3], 14.2 (active) in experiment [4] and -1.52 (inactive) in experiment [6].

`COC(=O)[C@@]1(Cc2ccc(OC)cc2)[C@H]2c3cc(C(=O)N4CCCC4)n(Cc4cc(F)cc5c4OCOC5)c3C[C@H]2CN1C(=O)c1ccccc1`: the composite z-score in [1] is -0.829; in experiment [5] it was 3.27; in [7], 0.499; in [8], -0.307; in [9], 0.77; in experiment [10], 0.241. Besides, the z-score in experiment [2] is -0.0795 (inactive); in [3] it was -0.87 (inactive); in experiment [4], 0 (inactive); in experiment [6], -1.28 (inactive).

In the case of `COc1ccc([Si](C)(C)[C@H]2[C@H](CCn3cc([C@H](O)c4ccccc4)nn3)O[C@@]3(C(=O)N(Cc4cccc(N5CCC5=O)c4)c4ccccc43)[C@@H]2C)cc1`, the composite z-score is 0.423 in experiment [1]; 0.276 in [5]; -0.196 in experiment [7]; 0.806 in [8]; 0.349 in experiment [9]; -0.167 in [10]. The z-score in experiment [2] was -1.89 (inactive); in experiment [3] it was 0.399 (inactive); in [4] it was 1.82 (inactive); in [6] it was 1.41 (inactive).

In the case of `COCCOC(=O)N1C(=O)[C@@]2(c3cc(C#CCC(C(=O)OC)C(=O)OC)ccc31)[C@H](c1ccccc1OCCO)N1[C@H](c3ccccc3)[C@H](c3ccccc3)OC(=O)[C@H]1[C@@H]2C(=O)N1CCc2cc(OC)c(OC)cc2C1`, the composite z-score was 1.56 in [1]; 2.42 in experiment [5]; -0.0373 in experiment [7]; 1.64 in [8]; 0.729 in [9]; 0.0637 in experiment [10]. Besides, the z-score in experiment [2] was 0.502 (inactive); in [3], 0.979 (inactive); in [4] it was 3.89 (inactive); in [6] it was 1.92 (inactive).

For `CC(C)NC(=O)[C@@H]1c2ccccc2C(=O)N(Cc2ccccc2)[C@H]1c1ccc(CO)cc1`, the composite z-score in [1] was 0.347; in experiment [5] it was 2.36; in experiment [7], 0.12; in experiment [8], -0.905; in experiment [9] it was -0.376; in experiment [10] it was 0.243. For the same molecule, the z-score in experiment [2] was -0.726 (inactive); in experiment [3], -0.471 (inactive); in experiment [4], -0.945 (inactive); in experiment [6], -0.106 (inactive).

For `COC(=O)[C@@]1(Cc2ccc(F)cc2)[C@H]2c3cc(C(=O)N4CCCC4)n(Cc4cccc5ccccc45)c3C[C@H]2CN1C(=O)c1ccccc1`, the composite z-score in experiment [1] is 0.187; in experiment [5], 3.85; in experiment [7], 0.698; in [8] it was -0.275; in experiment [9], 0.941; in [10], 0.245. Besides, the z-score is 0.0247 (inactive) in [2], 0.702 (inactive) in experiment [3], 0.307 (inactive) in experiment [4] and -1.48 (inactive) in [6].

`CC(C)CNC(=O)[C@@H]1c2ccccc2C(=O)N(Cc2cc(C(F)(F)F)cc(C(F)(F)F)c2)[C@H]1c1ccc(CO)cc1`: the composite z-score in [1] was 0.457; in experiment [5], 0.557; in [7], 0.104; in experiment [8], -0.96; in [9] it was -0.977; in experiment [10], -0.0682. In addition, the z-score in [2] is 0.976 (inactive); in [3] it was -0.989 (inactive); in experiment [4], -0.706 (inactive); in [6], -0.381 (inactive).

Regarding `O=C/C=C/c1ccc(Cl)cc1`, the composite z-score in experiment [1] is -1.24; in experiment [5] it was -1.2; in [7], -0.134; in experiment [8] it was -0.968; in experiment [9], -1.09; in experiment [10], -0.113. The z-score in experiment [2] was -10.4 (active); in experiment [3], -20.1 (active); in [4] it was -2.49 (inactive); in experiment [6] it was -0.767 (inactive).

As for `O=C1OCC=C[C@H]2OC34C=CCN(c5ccc6ccccc6c5)C(=O)[C@H]3N(CCCO)C(=O)[C@@H]4[C@@H]12` (stereo not given in full), the composite z-score in [1] was -0.3; in experiment [5] it was -0.309; in experiment [7], 0.0061; in experiment [8] it was 0.0654; in [9], 0.0404; in experiment [10], -0.186. For the same molecule, the z-score was 0.0281 (inactive) in experiment [2], -0.318 (inactive) in experiment [3], 0.0596 (inactive) in [4] and 0.993 (inactive) in experiment [6].

As to `CC(C)(C)OC(=O)CC[C@@]1(C(=O)NCCN2CCOCC2)N=C(c2ccc(OCCCO)cc2)O[C@@H]1c1ccccc1`, the composite z-score was 1.57 in experiment [1]; 3.1 in [5]; 0.37 in experiment [7]; 0.755 in [8]; 0.807 in [9]; 0.285 in [10]. The z-score was -0.444 (inactive) in experiment [2], 0.0418 (inactive) in [3], -0.552 (inactive) in experiment [4] and 1.03 (inactive) in experiment [6].

Regarding `C=CCC(OC(C)=O)[C@@H]1[C@@H](N(Cc2ccc(-c3ccccc3)cc2)C(=O)Cc2ccc(F)cc2)c2cc(OCCCO)ccc2N1C(=O)c1ccc2ccccc2n1` (stereo not given in full), the composite z-score was -0.0414 in experiment [1]; 0.208 in [5]; -0.057 in [7]; -0.423 in experiment [8]; -0.0833 in [9]; 0.44 in experiment [10]. Moreover, the z-score in [2] was -0.583 (inactive); in [3], -0.0387 (inactive); in experiment [4], -0.527 (inactive); in experiment [6], 1.47 (inactive).

Regarding `Cc1cc(C)c(C(O)C2C=CC3C(=O)N(C)C(=O)C3N2Nc2ccccc2)c(C)c1` (stereo not given), the composite z-score was found to be 0.378 in experiment [1]; 2.41 in experiment [5]; 1.24 in experiment [7]; 0.0355 in [8]; 0.533 in [9]; 0.907 in experiment [10]. Besides, the z-score in experiment [2] was -0.304 (inactive); in [3] it was 0.569 (inactive); in experiment [4], -0.448 (inactive); in [6], -1.32 (inactive).

In the case of `COc1ccc(C(O)C2C=CC3C(=O)N(C)C(=O)C3N2Nc2ccccc2)cc1OCc1ccccc1` (stereo not given), the composite z-score turned out to be 1.49 in experiment [1]; 3.41 in [5]; 0.287 in experiment [7]; 0.102 in experiment [8]; 0.742 in [9]; 0.0099 in experiment [10]. Moreover, the z-score in experiment [2] was -4.02 (inactive); in experiment [3], 1.11 (inactive); in [4] it was 0.317 (inactive); in [6], -1.2 (inactive).

Turning to `CCCCCCc1nc(CCCc2cc3c(c(CCCCCC)n2)[Si](C(C)C)(C(C)C)OC3)cc2c1[Si](C(C)C)(C(C)C)OC2`, the composite z-score in [1] was -0.41; in experiment [5], -0.134; in experiment [7] it was -0.208; in experiment [8] it was 0.257; in [9], -0.58; in [10] it was -0.287. In addition, the z-score in experiment [2] was -0.506 (inactive); in [3], -2.38 (inactive); in experiment [4], 0.256 (inactive); in experiment [6], -0.3 (inactive).

Take `O=C1OCCC/C=C\[C@H]2OC34C=CCN(Cn5nnc6ccccc65)C(=O)[C@H]3N(CCCCCO)C(=O)[C@@H]4C12` (stereo not given in full): the composite z-score was -1.29 in experiment [1]; 1.04 in experiment [5]; -0.114 in [7]; -0.808 in [8]; -0.0037 in experiment [9]; -0.174 in experiment [10]. The z-score was -0.401 (inactive) in experiment [2], -0.745 (inactive) in experiment [3], -1.83 (inactive) in experiment [4] and 0.498 (inactive) in experiment [6].
